Source: the supplement of paper PMC6555819

What was measured:
Assay in all cases: PBM binding z-score (relative to random genomic background probes); higher = stronger binding; sequences stand for … in GC…GCGATTGACAGCGTAGAATGAAGG
[1] = tested on: FXR:RXRa (NR concentration 270 nM, RXRa partner concentration 90 nM)
How it was run: (§1)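 Custom Agilent 4×180K protein-binding microarrays carried double-stranded probes. Their 34-nt variable regions held direct-repeat seeds, single-nucleotide variants, half-site ablations and random human genomic background sequences. Arrays were incubated 1 h with ligand-free nuclear receptor dimers in PBS pH 7.4, 2% milk, 0.02% Triton X-100, 1 mM DTT, 0.2 mg/mL BSA and 0.4 mg/ml salmon testes DNA. Antibodies against each partner (one per run) detected binding, and scanned fluorescence was regression-normalized. Binding z-scores use random background probes as reference.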

[2] = tested on: LXRa:RXRa (NR concentration 270 nM, RXRa partner concentration 90 nM)
How it was run: as §1

[3] = tested on: LXRa homodimer (NR concentration 270 nM)
How it was run: as §1

[4] = tested on: LXRb:RXRa (NR concentration 270 nM, RXRa partner concentration 90 nM)
How it was run: as §1

[5] = tested on: LXRb homodimer (NR concentration 270 nM)
How it was run: as §1

[6] = tested on: PPARa:RXRa (NR concentration 270 nM, RXRa partner concentration 90 nM)
How it was run: as §1

[7] = tested on: PPARg:RXRa (NR concentration 180 nM, RXRa partner concentration 90 nM)
How it was run: as §1

[8] = tested on: PPARg:RXRa 270nM:90nM, anti-RXR (NR concentration 270 nM, RXRa partner concentration 90 nM)
How it was run: as §1

[9] = tested on: PPARg:RXRa 30nM:10nM, anti-RXR (NR concentration 30 nM, RXRa partner concentration 10 nM)
How it was run: as §1

[10] = tested on: PPARg:RXRa 90nM:30nM, anti-RXR (NR concentration 90 nM, RXRa partner concentration 30 nM)
How it was run: as §1

[11] = tested on: PPARg:RXRa DBDmut IVT, anti-RXR (DBD mutation: RXRa K156A/R161A, NR concentration 270 nM, RXRa partner concentration 90 nM)
How it was run: as §1

[12] = tested on: PPARg:RXRa IVT, anti-PPARg (NR concentration 270 nM, RXRa partner concentration 90 nM)
How it was run: as §1

[13] = tested on: PPARg DBDmut:RXRa IVT, anti-PPARg (DBD mutation: PPARg1 K132A/R137A, NR concentration 270 nM, RXRa partner concentration 90 nM)
How it was run: as §1

[14] = tested on: PPARg DBDmut IVT, anti-PPARg (DBD mutation: PPARg1 K132A/R137A, NR concentration 270 nM)
How it was run: as §1

[15] = tested on: PPARg homodimer (NR concentration 180 nM)
How it was run: as §1

[16] = tested on: PXR:RXRa (NR concentration 270 nM, RXRa partner concentration 90 nM)
How it was run: as §1

[17] = tested on: PXR homodimer (NR concentration 270 nM)
How it was run: as §1

[18] = tested on: RARa:RXR (NR concentration 270 nM, RXRa partner concentration 90 nM)
How it was run: as §1

[19] = tested on: RARa homodimer (NR concentration 270 nM)
How it was run: as §1

[20] = tested on: RARb:RXRa (NR concentration 270 nM, RXRa partner concentration 90 nM)
How it was run: as §1

| Sequence | PBM binding z-score [1] | PBM binding z-score [2] | PBM binding z-score [3] | PBM binding z-score [4] | PBM binding z-score [5] | PBM binding z-score [6] | PBM binding z-score [7] | PBM binding z-score [8] | PBM binding z-score [9] | PBM binding z-score [10] | PBM binding z-score [11] | PBM binding z-score [12] | PBM binding z-score [13] | PBM binding z-score [14] | PBM binding z-score [15] | PBM binding z-score [16] | PBM binding z-score [17] | PBM binding z-score [18] | PBM binding z-score [19] | PBM binding z-score [20] |
| --- | --- | --- | --- | --- | --- | --- | --- | --- | --- | --- | --- | --- | --- | --- | --- | --- | --- | --- | --- | --- |
| TCGAGTAGGTTACCGATGGGGCATTCAGCTTTCT | 0.211 | 0.803 | -0.358 | 0.678 | -0.864 | 1.29 | 0.217 | 1.3 | 1.26 | 1.3 | 3.39 | 2.48 | -0.681 | -0.945 | -0.276 | -0.00678 | -0.759 | 0.377 | -0.625 | 0.88 |
| CGAACGAGGGCATGAGTTGACAGCAAATGCCGAT | 0.601 | 0.522 | -0.133 | 0.145 | -1.11 | 1.81 | 1.53 | 1.54 | -0.213 | 0.897 | 2.75 | 2.11 | -0.484 | -0.439 | 0.454 | 0.679 | 0.0292 | 0.954 | -0.609 | 2.21 |
| TCATATAGGTAGACAGGTGAAAGTCCGTAAGTTA | 0.952 | 1.11 | 0.173 | 0.898 | -0.226 | 1.32 | 0.974 | 2.5 | 3.79 | 3.27 | 3.02 | 1.33 | 1.18 | 0.507 | 1.25 | 0.852 | 0.981 | 0.512 | 1.24 | 0.76 |
| TCTAGTTGATCACGGAGGTCACACACGACGGGTA | 2.88 | 3.08 | 1.8 | 3.27 | 0.399 | 3.76 | 2.09 | 3.19 | 3.41 | 2.99 | 1.39 | 2.26 | 0.727 | 1.1 | 2.02 | 4.29 | 1.44 | 4.94 | 0.922 | 3.24 |
| ATCGAAAGGTCGAGGTGAGTTTAGAGAAAGGGAA | 4.34 | 3.68 | -0.00415 | 2.76 | 0.473 | 4.5 | 3.03 | 3.81 | 1.16 | 2.57 | 0.367 | 2.26 | 0.969 | 0.594 | 1.7 | 5.04 | 1.12 | 3.71 | 0.68 | 4.26 |
| CCTTACGGGTCACTGACAGGTTATGGCATTTGGA | 5.56 | 4.1 | 0.253 | 3.08 | -0.323 | 5.03 | 4.2 | 4.62 | 1.67 | 3.02 | 3.42 | 3.8 | 0.363 | -0.311 | 3.61 | 3.77 | -0.0581 | 4.95 | 1.29 | 4.04 |
| TAGCCTAGATCATTGGGCCAGTATAGTACGCATC | -0.685 | -0.948 | -0.567 | -0.649 | -0.658 | -0.513 | 0.37 | -0.537 | -0.101 | -0.125 | 0.771 | 0.88 | 0.335 | -0.32 | -0.814 | -0.775 | -0.695 | -0.564 | -0.292 | -1.15 |
| ACTAGTTGGTGAGCTGAGGTCACACACAATTCGG | 2.78 | 2.49 | 1.5 | 2.85 | 0.277 | 3.35 | 1.49 | 2.09 | 0.341 | 1.3 | 0.913 | 1.97 | 0.121 | 0.0784 | 2.24 | 4.76 | 1.9 | 4.65 | 0.439 | 2.98 |
| AGTCAAAGTTCATGACGAGGTAACGTAAAGCACG | 6.67 | 6.13 | 2.96 | 3.45 | 0.691 | 5.01 | 6.45 | 6.59 | 3.58 | 5.63 | 0.137 | 3.44 | 1.06 | 1.37 | 3.26 | 4.93 | 1.98 | 4.61 | 0.824 | 4.84 |
| CCTTACGGGTCACGAGGTTATGGCACGACGAGCG | 6.57 | 4.39 | 0.195 | 3.8 | 0.148 | 5.94 | 7.08 | 6.31 | 3.46 | 5.31 | 3.69 | 5.37 | 1.26 | 0.892 | 2.01 | 4.16 | 0.0957 | 5.67 | 0.689 | 4.51 |
| CAAACTAGGTTAAAGGTCAAAGTCGAGCCAACCA | 6.87 | 6.3 | 5.27 | 6 | 2.67 | 7.07 | 13.2 | 11 | 14.1 | 13.4 | 7.78 | 8.2 | 3.63 | 3.37 | 5.35 | 6.11 | 1.51 | 7.9 | 3.41 | 4.76 |
| TAGCCTGGGTCATGGGCCAGTATACCACGCGAAC | 3.85 | 2.34 | -0.426 | 2.04 | -0.671 | 4.14 | 4.11 | 3.94 | 1.09 | 2.53 | 0.288 | 3.03 | 0.752 | -1.17 | 1.52 | 1.73 | -0.609 | 2.83 | -0.797 | 3.26 |
| CCTGCTAGGTCATGGTCAGTTAATCTACAGTATG | 3.84 | 2.66 | 0.0744 | 1.97 | -0.163 | 3.48 | 2.31 | 2.88 | 0.868 | 2.13 | 4.72 | 3.92 | 0.767 | 0.558 | 1.63 | 2.31 | -0.286 | 2.62 | 0.426 | 3.96 |
| AGAACGAGGGCACGGTGAGTTGATAGCAGAGTAG | 1.12 | 0.775 | -0.352 | 0.306 | -0.638 | 2.61 | 2.7 | 2.19 | 0.933 | 1.2 | 3.46 | 4.14 | 1.46 | 0.552 | 0.477 | 1.76 | 0.0665 | 1.27 | -0.263 | 2.75 |
| TCTTGTAGATCAATAGAGGTTGAGAAAGTGCGCT | 0.33 | 0.354 | -0.0207 | 0.212 | -0.126 | 0.471 | -0.324 | 1.44 | 2.63 | 1.98 | 1.55 | 0.494 | 0.467 | 0.307 | -0.399 | 1.01 | -0.0662 | 0.48 | -0.121 | -0.0211 |
| CTCGAAAGGTCGTGCTCAGGTAAGTATACCAAAC | 5.43 | 4.11 | 0.35 | 3.55 | 0.134 | 5.08 | 2.41 | 4.23 | 1.01 | 2.94 | 0.999 | 1.78 | 0.44 | -0.41 | 1.63 | 3.24 | 0.482 | 3.73 | 0.0606 | 3.99 |
| TCTTGTAGATCAAGCAGGTTAAGATAGCCTGAGT | 0.371 | 0.507 | -0.257 | 0.188 | -0.36 | 0.829 | -0.193 | 1.27 | 2.75 | 2.18 | 1.74 | 0.733 | 0.115 | 0.351 | 0.386 | 0.406 | -0.159 | 0.668 | -0.0619 | 0.309 |
| TGTCAAACTTCAAAGGTAACGTAAGTATCCACAC | 0.417 | 0.363 | -0.174 | 0.695 | 0.266 | 0.877 | 0.587 | 0.784 | 0.906 | 0.841 | -0.251 | 1.47 | 0.991 | 1.2 | 0.478 | 0.345 | -0.16 | 0.522 | 0.335 | 0.94 |
